Most compounds without a hit are left out; they make up all but 21% or so of the library.
Shiga toxin inh = inhibitors of Shiga toxin in Vero cells | 290,000 tested, 9.2% active | Vero cells, Shiga toxin protein synthesis inhibition reporter | AID 2315 | inhibition, % at 38.7 µM; in the data active means inhibition mostly above about 28%, no sharp cut-off; inactive means mostly below about 43%; further: 0% is about no effect
Pf growth 48h = inhibits P. falciparum growth in the first generation, 48 h; P. falciparum luciferase growth in erythrocytes, 48 h; 310,000 tested, 5.9% active; Potency, µM (titrated, usually from 28.7 µM), for inactives: at the highest dose activity change, negative = inhibition, most hits filed as inhibitors; AID 504832; further: potency means the concentration at half of the fitted maximal effect; on the % scale 0 is the no-effect control and ±100 the full control effect
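Luminescence readout; reporter = integrated firefly luciferase in P. falciparum. RBC culture at 2% hematocrit, 0.1% parasitemia final, 37 C/5% CO2; decreased signal taken as growth inhibition.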
Pf growth 96h = P. falciparum growth inhibition at 96 hours. Potency, µM (highest dose often 28.7 µM), for the others: at the top dose activity change, negative = inhibition, most hits filed as inhibitors. AID 504834. P. falciparum luciferase reporter growth, 96 h. 320,000 tested, 6.9% active; further: potency means the concentration at half of the fitted maximal effect; on the % scale 0 is the no-effect control and ±100 the full control effect
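Erythrocytes infected with luciferase-expressing P. falciparum were dispensed at 2% hematocrit and 0.05% parasitemia (final), then incubated with compounds 96 hours at 37 C in 5% CO2. Luminescence after detection reagent addition reported growth.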
NS1 function inh = influenza NS1 inhibition. 270,000 tested, 0.4% active. Potency, µM (highest dose often 46.1 µM), without a hit: top-dose activity, positive = more growth; calls by dose curve; further: potency means the concentration at half of the fitted maximal effect; actives are rising curves; nearly all actives have a fitted effect of over 50% in size
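Recovery from NS1-induced slow growth read by OD600 in budding yeast switched to galactose assay medium (pH 6.0, -URA) at 1:100 dilution. Compound 23 nl per well; the matching strain lacking NS1 serves as control.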
CHX counter = affects cycloheximide protein synthesis inhibition readout, counter-screen. cell reporter, cycloheximide protein synthesis inhibition counterscreen. max response, %. 300,000 tested, 12% active. AID 2314; in the data active means max response mostly above about 13%, no sharp cut-off; inactive means mostly below about 14%; further: read at 38.3 µM for the half of the compounds with a filed dose; 0% is about no effect
Active calls of the source: *; i = inactive; ? = inconclusive; / = no result shown; [ ] = dose if it differs, or a comment. Unless noted, the call rests on the fitted dose curve; in most records, active means well fitted inhibition curve with a large enough effect; inconclusive means small, poorly fitted or top-dose-only effect, or another doubt; inactive means no such curve, though single readings can be large or run the other way.

SMILES	Shiga toxin inh	Pf growth 48h	Pf growth 96h	NS1 function inh	CHX counter
O=C(/C=C/c1c(Cl)nc2ccccn12)N1CCCCC1	49	70%	111%	/	39*
O=C(Nc1ccc2c(c1)OCCO2)NC1(C(F)(F)F)Oc2ccccc2O1	89*	/	163%	23%	92*
Cc1ccc(NC(=O)C(=O)NCC2CCCO2)cc1 (configuration not stated)	101*	138%	?	1%	58*
N#Cc1ccc(NC(=O)c2cc(S(=O)(=O)N3CCOCC3)ccc2N2CCCC2)cc1	/	-20%	-4%	/	/
Cn1c(=O)c(=O)n(C)c2cc(S(=O)(=O)N3CCCC3C(=O)Nc3ccccc3F)ccc21 (configuration not stated)	-6	2%	?	10%	-3
CC(=O)N(/N=C1\Sc2ccccc2C1=O)c1ccccc1	37*	72%	95%	-3%	40*
Cc1ccc(NC(=S)c2ccncc2)cc1	5	22%	52%	-9%	18
COc1ccc(Cc2nc(-c3ccc(-n4cccc4)cc3)no2)cc1	2	9%	?	3%	4
Cc1ccc2[nH]c(C(=O)N/N=C/c3ccccc3C(=O)O)c(-c3ccccc3)c2c1	-2	-20%[0.00184 µM]	0.74µM*	?	-6
COC(=O)c1ccc(NC(=O)Nc2ccc3c(c2)OCO3)cc1	87*	7%	?	9%	50*
N#C/C(=N\Nc1cccc(F)c1)C(=N)N1CCCCCC1	41*	i	?	/	26*
CC(=O)c1c(C(C)=O)c(C)n(-c2ccc(C)c(NC(=O)c3ccccc3Cl)c2)c1C	-5	?	2.9µM*	-13%	-2
CCOCCCn1c(=N)c(C(=O)NCc2ccc3c(c2)OCO3)cc2c(=O)n3cccc(C)c3nc21	-3	1µM*	12%	4%	-3
CNC(=S)NNC(=O)c1ccccc1F	43	9%	21%	/	-5
O=C(Nc1ccc2c(c1)OCCO2)Nc1ccc2c(c1)OCO2	62*	279%	134%	/	33*
Nc1nc(Nc2cccc(Cl)c2)nc(NCc2ccco2)c1[N+](=O)[O-]	36	?	?	-1%	34*
O=c1[nH]c(C2CCCN(S(=O)(=O)c3ccccc3F)C2)nc2c1nnn2Cc1ccccc1Cl (configuration not stated)	-14	?	12µM*	-1%	1
CCN1CCN(c2cc3c(cc2F)c(=O)c(S(=O)(=O)c2ccccc2)cn3C)CC1	-13	-22%	?	-8%	8
COc1ccccc1NC(=O)c1ccc(COc2ccc3c(c2)CCC3)cc1	0	4%	?	5%	9
c1ccc(C2CC(c3ccccc3)C(c3ccccc3)N2)cc1 (configuration not stated)	-2	-5%	9.3µM*	13%	7
Cc1ccc(NC(=O)NC(=O)N(C(C)C)S(C)(=O)=O)nc1	-34	1%	-1%	11%	14*
CC1CN(C(=O)CSc2cn(CC(=O)N3CCOCC3)c3ccccc23)CC(C)O1 (configuration not stated)	-3	5%	-19%	-6%	13
S=C(Nc1ccc2c(c1)Cc1ccccc1-2)Nc1ccc2c(c1)Cc1ccccc1-2	/	/	/	0%	/
CCCCCCCCCCC(=O)NNC(=O)c1c(O)c2ccccc2n(CC)c1=O	6	33%	-3%	3%	0
NS(=O)(=O)OCC1CCCCC1	-4	0%	2%	1%	-3
SMILES	Shiga toxin inh	Pf growth 48h	Pf growth 96h	NS1 function inh	CHX counter
CC(=Nc1ccccc1)C1=C(O)CSC1=O	49	/	0%	5%	32*
O=C(NCc1cccs1)c1ccc(Cl)c(S(=O)(=O)N2CCCC2)c1	-6	0.33µM*	?	/	8
CC1CCCCC12NC(=O)N(CC(=O)N(C)Cc1nc3ccccc3c(=O)[nH]1)C2=O (configuration not stated)	/	-14%	-14%	/	/
O=C(Nc1nccs1)c1ccc(CSc2nnnn2-c2ccccc2)cc1	41	?	/	5%	44*
COc1ccc(S(=O)(=O)NNC(=O)C(=O)NNc2ccccn2)cc1	11	?	8%	-3%	11
Cc1ccccc1N=Nc1ccc(O)c2ncccc12	2	0.37µM*	?	-16%	-3
O=C(Nc1ccc(Oc2cccnc2)cc1)C1CCN(Cc2ccc(F)cc2)CC1	0	?	11%	16%	11
CN(C)/C=C(\C#N)C(=O)N/N=C(\CC(=O)C(F)(F)F)c1ccco1	-18	24%	-2%	4%	-2
Cc1nnc2sc(SCc3ccccc3)nn2c1=O	-13	10µM*	?	1%	-1
COc1cccc(-c2nc(N3CC(C)CC(C)C3)c3ccccc3n2)c1O (configuration not stated)	13	?	13µM*	8%	-4
CC(NC(=O)Cn1cnnn1)C12CC3CC(CC(C3)C1)C2 (configuration not stated)	17	29%	33%	3%	-6
O=C(O)C1Cc2ccccc2CN1C(=O)c1ccco1 (configuration not stated)	/	-9%	1%	8%	12*
O=C(O)c1ccccc1Nc1ccccc1	/	5%	8%	-40%	/
O=C(O)COc1ccc2nsnc2c1Cl	-12	15%	?	8%	-3
N#CC1=C(N)NC(SCC(=O)c2ccc(Cl)cc2)=C(C#N)C12CCCC2	26	?	/	4%	6
COc1ccccc1N/C(N)=N/c1nc(C(F)(F)F)cc(=O)[nH]1	-3	-24%	5%	/	8
c1ccc2c(c1)OCC(c1csc3ncnc(N4CCCC4)c13)O2 (configuration not stated)	-14	/	9.3µM*	-3%	-2
COCC(=O)NC1CCN(C(=O)NCc2ccccc2)CC1	-3	/	8%	9%	-5
Oc1ccc(NCc2ccc(OCc3ccccc3)cc2)cc1	153*	1%[0.00184 µM]	3%	-4%	50*
O=C(O)CCN1C(=O)C2C3c4ccccc4C(c4ccccc43)C2C1=O (configuration not stated)	-15	-6%	23%	-1%	-3
Oc1ccc(Cn2ccnc2)c2cccnc12	-6	3.7µM*	18%	2%	-2
CC(C)(C)CN1CCN(CCCc2ccccc2)C(CCO)C1 (configuration not stated)	/	?	?	-7%	-2
COc1cccc(C(=O)Nc2ccc(NC(=O)C3CC3)nc2)c1	24	-18%	215%	-11%	18*
COCCn1c(SCC(=O)Nc2cccc(C)c2)nnc1C(C)C	34	15%	0.17µM*	-6%	2
CCOc1ccc(NC(=S)Nc2ccc3nsnc3c2)cc1	57*	?	74%	3%	33*
CCOC(=O)c1ccc(-c2ccc3[nH]c4ccccc4c(=O)c3c2)cc1F	-9	?	5.2µM*	21%	0
Cc1cc(NCCCN2CCOCC2)n2nc(C)c(-c3ccccc3)c2n1	21	?	?	4%	-1
O=C(Nc1ccc2c(c1)CCC2)Nc1ccc2c(c1)OCO2	134*	328%	-7%	/	47*

From PubChem BioAssay
